BH1578 lux ind: inducers of Vibrio cholerae quorum light production without autoinducers, primary screen, BH1578 luxS cqsA deficient, single point | V. cholerae BH1578 lux reporter, luminescence, 6 h | activation, % at 18.7 µM | actives 0.16% (n = 350,000) | AID 588436, 2011; in the data active = activation mostly above about 9.7%, no sharp cut-off
FBA Mtb inh: Mtb FBA enzyme inhibitors, primary screen, biochemical, fluorescence, strain H37Rv. Fructose-bisphosphate aldolase (Mycobacterium tuberculosis (strain ATCC 25618 / H37Rv)), …. purified M. tuberculosis FBA, fluorescence read-out. inhibition, % at 1 µM. actives 2.3% (n = 360,000). AID 588726, 2011; in the data active = inhibition above about 27%
Target sequence (P9WQA3 whole entry, looked up): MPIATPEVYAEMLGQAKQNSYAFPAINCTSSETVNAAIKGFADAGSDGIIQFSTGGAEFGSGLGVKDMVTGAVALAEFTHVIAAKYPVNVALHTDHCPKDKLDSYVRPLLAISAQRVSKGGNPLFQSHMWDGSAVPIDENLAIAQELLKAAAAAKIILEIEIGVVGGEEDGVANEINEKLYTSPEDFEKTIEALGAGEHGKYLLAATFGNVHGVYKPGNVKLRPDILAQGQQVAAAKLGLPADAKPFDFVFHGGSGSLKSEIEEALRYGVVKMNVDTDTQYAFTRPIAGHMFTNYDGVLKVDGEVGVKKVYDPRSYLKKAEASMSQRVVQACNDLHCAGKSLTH
CCHFV vOTU inh: CCHFV vOTU protease inhibitors, primary screen, biochemical, Pep-AMC substrate, fluorescence; Crimean-Congo hemorrhagic fever virus L polyprotein viral ovarian tumor (vOTU) protease …; inhibition, % at 11.5 µM; actives 0.55% (n = 370,000); AID 651958, 2012
GDH-TPI counter: GDH-TPI coupling enzyme inhibitors, primary screen, artefact control for M. tuberculosis FBA inhibitor project, biochemical, absorbance, full deck; GDH-TPI coupled enzyme counterscreen, NADH absorbance; inhibition, % at 4.8 µM; actives 1.2% (n = 360,000); AID 588335, 2011
A number is an active result. Most compounds without a hit are left out; they make up all but 3.9% or so of the library. Rule as the data show it, unless noted: active = inhibition above about 30%; inactive = the rest.

What do the screens show for `COc1ccc(CNS(=O)(=O)c2ccc(-n3cnnn3)c(C)c2)cc1`?
BH1578 lux ind: inactive; FBA Mtb inh: inactive; CCHFV vOTU inh: inactive; GDH-TPI counter: inactive

Results for CSc1nncn1/N=C/c1ccc([N+](=O)[O-])cc1 ?
BH1578 lux ind: inactive; FBA Mtb inh: inactive; CCHFV vOTU inh: inactive; GDH-TPI counter: inactive

Results for CNc1nnc(-c2ccncc2)s1 ?
BH1578 lux ind: inactive; FBA Mtb inh: 145; CCHFV vOTU inh: inactive; GDH-TPI counter: inactive

Results for Cc1ccc2nc(-c3ccc(NS(=O)(=O)c4ccccc4)cc3)sc2c1 ?
BH1578 lux ind: inactive; FBA Mtb inh: active; CCHFV vOTU inh: inactive; GDH-TPI counter: inactive

What do the screens show for `COc1ccc(-c2nn(-c3ccccc3)cc2/C=N/NS(=O)(=O)c2ccccc2)cc1`?
BH1578 lux ind: inactive; FBA Mtb inh: inactive; CCHFV vOTU inh: inactive; GDH-TPI counter: inactive

How did Cc1c(C(=O)OCC(=O)Nc2cccc(S(N)(=O)=O)c2)oc2c1ccc1ccccc12 do in these assays?
BH1578 lux ind: inactive; FBA Mtb inh: inactive; CCHFV vOTU inh: inactive; GDH-TPI counter: inactive

Results for CN(C)/C=C1\N=C(c2ccc3c(c2)OCO3)OC1=O ?
BH1578 lux ind: inactive; FBA Mtb inh: inactive; CCHFV vOTU inh: inactive; GDH-TPI counter: 53

Results for COc1cccc(C2Nc3ccccc3NC3=C2C(=O)CC(C)(C)C3)c1OC (centres undefined) ?
BH1578 lux ind: inactive; FBA Mtb inh: inactive; CCHFV vOTU inh: inactive; GDH-TPI counter: 35

Results for CCOC(=O)c1cc2c(=O)n3ccccc3nc2n(Cc2ccco2)c1=NC(=O)c1cccnc1 ?
BH1578 lux ind: inactive; FBA Mtb inh: 131; CCHFV vOTU inh: inactive; GDH-TPI counter: inactive

What do the screens show for `CCCCC(=O)N1CCCC(C)C1` (centres undefined)?
BH1578 lux ind: inactive; FBA Mtb inh: inactive; CCHFV vOTU inh: inactive; GDH-TPI counter: inactive

What do the screens show for `CCCOc1ccc(C(C)=O)cc1CN1CCOCC1`?
BH1578 lux ind: inactive; FBA Mtb inh: inactive; CCHFV vOTU inh: inactive; GDH-TPI counter: inactive

How did CC(=O)Nc1ccc(C(=O)NCCc2ccccc2)cc1 do in these assays?
BH1578 lux ind: inactive; FBA Mtb inh: inactive; CCHFV vOTU inh: inactive; GDH-TPI counter: inactive

Results for O=C(/C=C/c1ccc(F)cc1)N1CCN(Cc2ccccc2)CC1 ?
BH1578 lux ind: inactive; FBA Mtb inh: inactive; CCHFV vOTU inh: inactive; GDH-TPI counter: inactive

How did O=C(Nc1cccc(C(=O)O)c1)/C(=C\C=C\c1ccccc1)NC(=O)c1ccccc1 do in these assays?
BH1578 lux ind: inactive; FBA Mtb inh: inactive; CCHFV vOTU inh: inactive; GDH-TPI counter: 33

How did N=C1/C(=C\c2coc3ccccc3c2=O)C(=O)N=C2SC(c3ccncc3)=NN12 do in these assays?
BH1578 lux ind: inactive; FBA Mtb inh: inactive; CCHFV vOTU inh: inactive; GDH-TPI counter: 32.1

Results for CNC(=S)N/N=C/c1ccc(C(C)C)cc1 ?
BH1578 lux ind: inactive; FBA Mtb inh: inactive; CCHFV vOTU inh: inactive; GDH-TPI counter: inactive

What do the screens show for `CCOC(=O)C1=NNC(C(=O)O)C1c1ccccc1` (centres undefined)?
BH1578 lux ind: inactive; FBA Mtb inh: inactive; CCHFV vOTU inh: inactive; GDH-TPI counter: inactive

Results for COC(=O)C1=C(C)NC2=C(C(=O)CCC2)C1c1ccc(-c2ccsc2C(=O)OC)o1 (centres undefined) ?
BH1578 lux ind: inactive; FBA Mtb inh: inactive; CCHFV vOTU inh: inactive; GDH-TPI counter: 49.7

Results for Cc1cc(=O)oc2cc(NC(=O)CCC(=O)O)ccc12 ?
BH1578 lux ind: inactive; FBA Mtb inh: 197; CCHFV vOTU inh: inactive; GDH-TPI counter: inactive

What do the screens show for `CCN(CC)c1ccc(C=Nc2cc(C)ccc2C)c(O)c1`?
BH1578 lux ind: inactive; FBA Mtb inh: inactive; CCHFV vOTU inh: inactive; GDH-TPI counter: 38

What do the screens show for `COCCN1Cc2cccc(C(=O)NCCc3ccccc3)c2C1=O`?
BH1578 lux ind: inactive; FBA Mtb inh: inactive; CCHFV vOTU inh: inactive; GDH-TPI counter: inactive

Results for CN(C)S(=O)(=O)c1ccc(C(=O)OCC2CCCO2)cc1 (centres undefined) ?
BH1578 lux ind: inactive; FBA Mtb inh: inactive; CCHFV vOTU inh: inactive; GDH-TPI counter: inactive

How did COc1ccc(OC)c(S(=O)(=O)NCC2CCCO2)c1 (centres undefined) do in these assays?
BH1578 lux ind: inactive; FBA Mtb inh: inactive; CCHFV vOTU inh: inactive; GDH-TPI counter: inactive

Results for CC1(C)CC(=O)C=C(Nc2ccc(S(N)(=O)=O)cc2)C1 ?
BH1578 lux ind: inactive; FBA Mtb inh: inactive; CCHFV vOTU inh: inactive; GDH-TPI counter: 38.1

How did Cn1c(/C=C/c2ccc(Cl)cc2)nc2ccccc2c1=O do in these assays?
BH1578 lux ind: inactive; FBA Mtb inh: inactive; CCHFV vOTU inh: inactive; GDH-TPI counter: 37.1

How did COc1ccc(CCNC(=O)CSc2nc3scc(-c4ccccc4)c3c(=O)[nH]2)cc1 do in these assays?
BH1578 lux ind: inactive; FBA Mtb inh: inactive; CCHFV vOTU inh: inactive; GDH-TPI counter: inactive

Results for CCOCCCNC(=O)c1cc2c(=O)n3cccc(C)c3nc2n1C ?
BH1578 lux ind: inactive; FBA Mtb inh: inactive; CCHFV vOTU inh: inactive; GDH-TPI counter: inactive

How did COCCNC(=O)c1c(C)cc(C)cc1C do in these assays?
BH1578 lux ind: inactive; FBA Mtb inh: inactive; CCHFV vOTU inh: inactive; GDH-TPI counter: inactive

How did COc1ccc(Oc2coc3cc(O)ccc3c2=O)cc1 do in these assays?
BH1578 lux ind: inactive; FBA Mtb inh: inactive; CCHFV vOTU inh: inactive; GDH-TPI counter: 44.8

Results for Cc1ccccc1C(=O)N1CCC2CC1c1cc(-c3ccc(F)cc3)ccc12 (centres undefined) ?
BH1578 lux ind: inactive; FBA Mtb inh: inactive; CCHFV vOTU inh: inactive; GDH-TPI counter: inactive

What do the screens show for `CCOC(=O)SC1=N/C(=C\c2ccc(N(C)C)cc2)C(=O)S1`?
BH1578 lux ind: inactive; FBA Mtb inh: inactive; CCHFV vOTU inh: inactive; GDH-TPI counter: inactive

How did C/C(=N\Nc1nc2ccccc2[nH]1)c1cc2ccccc2o1 do in these assays?
BH1578 lux ind: inactive; FBA Mtb inh: inactive; CCHFV vOTU inh: inactive; GDH-TPI counter: 33

How did O=c1cn[nH]c2ccccc12 do in these assays?
BH1578 lux ind: inactive; FBA Mtb inh: inactive; CCHFV vOTU inh: inactive; GDH-TPI counter: inactive

What do the screens show for `CCSc1ncc(/C=N/Nc2ccc([N+](=O)[O-])cc2)n1C`?
BH1578 lux ind: inactive; FBA Mtb inh: inactive; CCHFV vOTU inh: inactive; GDH-TPI counter: inactive

What do the screens show for `CN(C)c1ccc(C2C=C(c3ccc(Cl)cc3OC(F)F)Nc3ncnn32)cc1` (centres undefined)?
FBA Mtb inh: inactive; CCHFV vOTU inh: inactive; GDH-TPI counter: inactive

Results for Clc1ccc2nc(N3CCN(c4ccccc4)CC3)sc2c1 ?
BH1578 lux ind: inactive; FBA Mtb inh: inactive; CCHFV vOTU inh: inactive; GDH-TPI counter: inactive

How did O=C(Cc1nc2ccccc2[nH]1)c1ccc(Br)cc1 do in these assays?
BH1578 lux ind: inactive; FBA Mtb inh: inactive; CCHFV vOTU inh: inactive; GDH-TPI counter: 31.6

What do the screens show for `N#Cc1nc(-c2ccc(F)cc2)oc1N1CCCC1`?
BH1578 lux ind: inactive; FBA Mtb inh: 112.8; CCHFV vOTU inh: inactive; GDH-TPI counter: inactive

Compound activity deposited in PubChem BioAssay by several laboratories.
